Laboratory results from PubChem BioAssay (NCI).
Values joined by “and” are separate entries in the source; they are usually repeats but may differ in a detail not shown here. Equal values may be shown once. This is part of a sample that, as a whole, favours compounds with a hit. Of some 83,000 tested, about 20% had one in any assay.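 Growth was measured after 48 h exposure to one concentration of compound in 96-well plates. Values under 10 count as active.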 Active and inactive are the calls of the source. Where a SMILES comes first, the peptide text is derived from it.

The molecules below were run on HOP-92 NSCLC (assay: NCI-60 one-dose screen, 48 h (100 = growth as untreated, 0 = no growth, -100 = all killed)). Conditions: 10 µM.
Experimental: Growth inhibition of the HOP-92 human Non-Small Cell Lung tumor cell line is measured as a screen for anti-cancer activity. Cells are grown in 96 well plates and exposed to the test compound for 48 hours. Compounds are tested at a single concentration, which is 10^-5 M for most compounds. The reported endpoint is percent growth (GI% or GIPRCNT), where numbers from 0 - 100% represent growth inhibition, and numbers from -100% - 0 represent cell death. For example, a value of 40 represents 60% growth inhibition. A value of 0 means no net growth occurred over the course of the experiment. A value of -40 indicates 40% of cells at the beginning of the experiment died by the end of the experiment. A value of -100 means all cells are dead at the end of the experiment.
NCI-60 Human Tumor Cell Lines Screen was performed using the standard one-dose NCI protocol, which is described in more detail at https://dtp.cancer.gov/discovery_development/nci-60/default.htm.
Compounds with GIPRCNT values below 10 were considered active. Activity score was based on GIPRCNT using the following formula: […]
Score is 0 for GIPRCNT values of 100 or above, 50 for GIPRCNT values of 0, and 100 for GIPRCNT values of -100.

| Structure (SMILES) | growth |
| --- | --- |
| O=C1c2c(O)ccc(O)c2C(=O)c2c(NCCNCCO)ccc(NCCNCCO)c21 | -56.9% (active) |
| O=C1OC(c2ccccc2)=N/C1=C\c1ccccc1 | 88.7% (inactive) |
| Cc1cc2ccccc2cn1 | 94.4% (inactive) and 101% (inactive) |
| CCc1cc(C)cc(O)c1 | 91.7% (inactive) |
| CC(C)NC(=O)N/C=C(\C#N)C(N)=O | 96.6% (inactive) |
| NC1CCC(C(=O)O)CC1 (stereo not given) | 83.3% (inactive) and 91.7% (inactive) |
| Cn1cnc([N+](=O)[O-])c1Sc1ncn[nH]1 | 101% (inactive) |
| O=C1C=C(Nc2ccccc2)c2ccccc2C1=O | 89.7% (inactive) |
| c1ccc(-c2nc3ccccc3s2)cc1 | 82.4% (inactive) |
| CC1CCC2(C(=O)O)CCC3(C)C(=CCC4C5(C)CCC(O)C(C)(C)C5CCC43C)C2C1C (stereo not given) | 42.5% (inactive) and 65.8% (inactive) |
| O=C1OC(C(O)C(O)CO)C(O)=C1O (stereo not given) | 89.5% (inactive) |
| CC1CCC(C(C)C)C(NNC(N)=O)C1 (stereo not given) | 91.5% (inactive) |
| CC(=O)OC(C)C(=O)NCC(C)O (stereo not given) | 98% (inactive) |
| Nc1ccc2c(O)cc(S(=O)(=O)O)cc2c1 | 80.9% (inactive) |
| O=c1[nH]cnc2c1ncn2C1OC(CO)C(O)C1O (stereo not given) | 84.1% (inactive) and 79.4% (inactive) and 115% (inactive) |
| NC(Cc1ccccc1)C(=O)NC(Cc1ccccc1)C(=O)O (stereo not drawn) (H-Phe-Phe-OH; configuration not given here) | 97.6% (inactive) |
| CCCCCCCCCCNC(=O)CI | -79% (active) |
| CCOC(=O)c1c(C)cc(=O)oc1C | 80.7% (inactive) |
| O=C(Cc1ccccc1)c1ccc(O)c(Cl)c1 | 57.6% (inactive) |
| O=c1n(CC2CO2)c(=O)n(CC2CO2)c(=O)n1CC1CO1 (stereo not given) | 75.9% (inactive) |

| Structure (SMILES) | growth |
| --- | --- |
| c1ccc(CNCCNCc2ccccc2)cc1 | 80.6% (inactive) |
| CC[C@H](CC[C@@H](C)[C@H]1CC[C@H]2[C@@H]3CC=C4C[C@@H](O)CC[C@]4(C)[C@H]3CC[C@]12C)C(C)C | 83.5% (inactive) |
| CCCCNc1ccc(Nc2ccccc2)cc1 | 63.7% (inactive) |
| Cc1ccc(=O)[nH]n1 | 85.1% (inactive) |
| Cc1ccc(S(=O)(=O)c2ccccc2)cc1 | 58.7% (inactive) |
| N#CC(C#N)N=Nc1ccc(Cl)cc1 | -15.1% (active) |
| CC(C)NCC(O)c1ccc(O)c(O)c1 (stereo not given) | 60.1% (inactive) and 59% (inactive) and 68.4% (inactive) |
| Cc1cc(-c2ccc(N=Nc3ccc4c(S(=O)(=O)O)cc(S(=O)(=O)O)c(N)c4c3O)c(C)c2)ccc1N=Nc1ccc2c(S(=O)(=O)O)cc(S(=O)(=O)O)c(N)c2c1O | 67.1% (inactive) |
| O=CN1CCCCC1 | 120% (inactive) |
| COc1ccc(N/C=C/C2=[N+](C)c3ccccc3C2(C)C)c(OC)c1 | 69.5% (inactive) |
| OCCN1CCCCCCC1 | 68% (inactive) |
| O=C(O)CCCl | 78.4% (inactive) |
| CCCCOc1ccc(Nc2cc(Cl)ccc2C(=O)O)cn1 | 74.8% (inactive) |
| C/C(=C\c1ccccc1)c1ccccn1 | 105% (inactive) |
| O=C1CSC2=NCCN12 | 112% (inactive) and -2.23% (active) |
| CN(C)c1ccc(/C=C\C(=O)c2ccccc2)cc1 | 103% (inactive) and 99.8% (inactive) and 86.1% (inactive) |
| ClCCOCCOc1ccc(C2CCCCC2)cc1 | 87.9% (inactive) |
| CC(=O)Nc1ccc(S(N)(=O)=O)cc1 | 96.6% (inactive) |
| CN(C)CC1CCCCCC(CN(C)C)C1=O (stereo not given) | 73.2% (inactive) |
| CCN(CCNS(C)(=O)=O)c1ccc(N)c(C)c1 | 84.4% (inactive) |
